Source: PubChem (several laboratories)
Mot1-301 SUMO = yeast Mot1-301 growth rescue at high temperature, primary screen, SUMOylation pathway inhibitor project, S. cerevisiae, ATP luminescence, 38.5C | S. cerevisiae Mot1-301 growth rescue; percent above DMSO median, 100 means doubled | growth rescue, % at 18.8 µM | 320,000 compounds, 1% hits;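 active = every valid replicate shows activation above 250% relative to neutral control wells; inactive = the rest, any valid replicate at or below 250%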;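 also: OY570 slx delta 5 strain wells were the positive control but not used for scaling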
GASC-1 inh = inhibitors of GASC-1 histone demethylase, primary screen, biochemical, fluorescence, DELFIA europium | AID 2099, 2009 | GST-JMJD2C(1-420) H3K9me3 demethylation | 330,000 compounds, 0.069% hits | inhibition, % at 2.35 µM | Lysine-specific demethylase 4C (Homo sapiens), Q9H3R0;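 active = more than half of a compound's replicate wells show inhibition beyond 50%, single wells judged on their own value; inconclusive = some, but no more than half, of replicates pass 50% inhibition; inactive = no replicate passes 50% inhibition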;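 also: signal counts dimethyl H3K9 product captured on neutravidin plate; 0% = median of DMSO wells and 100% = 0.3 times that DMSO median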
Target sequence (Q9H3R0 1-420 limits assumed): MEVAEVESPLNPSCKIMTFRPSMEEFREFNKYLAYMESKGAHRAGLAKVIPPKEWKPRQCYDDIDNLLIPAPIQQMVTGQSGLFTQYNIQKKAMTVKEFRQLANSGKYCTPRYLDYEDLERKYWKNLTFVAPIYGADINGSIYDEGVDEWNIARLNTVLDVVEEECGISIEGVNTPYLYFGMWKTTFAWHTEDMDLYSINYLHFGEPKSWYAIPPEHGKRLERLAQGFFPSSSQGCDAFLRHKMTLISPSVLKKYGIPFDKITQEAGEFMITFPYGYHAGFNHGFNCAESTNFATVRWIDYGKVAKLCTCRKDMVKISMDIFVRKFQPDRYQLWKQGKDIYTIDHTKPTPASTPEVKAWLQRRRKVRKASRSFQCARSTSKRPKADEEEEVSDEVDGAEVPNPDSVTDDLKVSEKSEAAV
PHOSPHO1 inh = PubChem AID 1565; Phosphoethanolamine/phosphocholine phosphatase (Homo sapiens), Q8TCT1; recombinant PHOSPHO1, absorbance phosphatase assay; inhibition, % at 13.3 µM; 290,000 compounds, 1.1% hits; in the data active = inhibition above about 60%
PvdQ acylase = P. aeruginosa PvdQ acylase inhibitors, primary screen, biochemical, fluorescence, plate reader and imaging, single point | PvdQ acylase [Pseudomonas aeruginosa LESB58] | purified PvdQ acylase | inhibition, % at 10 µM | 340,000 compounds, 0.063% hits | AID 488965, 2010; in the data active = inhibition above about 30%, passing the limit was not always enough; inconclusive = no clear call, values can overlap the other calls;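 also: 0% = vehicle neutral wells and 100% = reference inhibitor wells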
HDAC3 inhib = HDAC3 deacetylase inhibitors, primary screen, biochemical, fluorescence, cell-free homogeneous; Histone deacetylase 3 (Homo sapiens), O15379; recombinant HDAC3, fluorogenic peptide/trypsin coupled; inhibition, % at 8.3 µM; 320,000 compounds, 0.15% hits; AID 2718, 2010; in the data active = inhibition above about 26%, passing the limit was not always enough; inconclusive = no clear call, values can overlap the other calls
p-CIP stab down = p/CIP-EGFP fusion destabilizers, primary screen, fluorescence, F442A cells; 290,000 compounds, 0.01% hits; AID 1984, 2009; 16 h; Q05BA5; decrease of EGFP signal, % at 10 µM;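 active = EGFP signal decrease of at least 30% at 10 µM or well 3 SD below plate mean, unless failing retest; inactive = the rest, including hits failing retest or dose response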
* = called active by the depositor; i = inactive; ? = inconclusive; . = no result given. Rows were chosen to be rich in hits. Some 2.2% of all compounds tested hit in one or more screens of this group.

SMILES	Mot1-301 SUMO	GASC-1 inh	PHOSPHO1 inh	PvdQ acylase	HDAC3 inhib	p-CIP stab down
COc1ccc(Nc2nnc(SCC(=O)c3cc(C)n(CC4CCCO4)c3C)s2)cc1 (centres undefined)	5	.	98*	-10	0	-6
CCSc1nnc2nc(C)cc(C)n12	300	-6	-43	-3	-6	-11
CCOc1ccc2ccccc2c1CNCCN1CCOCC1	11	2	-6	-12	0	-8
Clc1ccc(-c2noc(CCCc3ccccc3)n2)cc1	-8	1	-7	4	0	-4
Cc1cccc(C(=O)n2cnnc2N)c1	-15	-6	26	-1	44*	-2
CCc1nc(CN2CCCC(C(=O)c3ccc4c5c(cccc35)CC4)C2)c(C)[nH]1 (centres undefined)	-8	-14	60*	-3	-16	-17
COc1ccc(S(=O)(=O)n2nc(OC(=O)c3cccs3)cc2NC(=O)c2cccs2)cc1	28	0	14	-7	46*	0
CC(=O)N1c2ccc(S(=O)(=O)N3CCCCC3)cc2CC1C(=O)NCc1ccc(N(C)C)cc1 (centres undefined)	10	-30	12	-1	-3	2
CC1C=CCC2C(=O)N(c3cccc(C(=O)NCc4ccccc4)c3)C(=O)C12 (centres undefined)	4	8	16	-6	-2	-3
CC(C)OCCCNS(=O)(=O)c1ccc2c(c1)oc(=O)n2C	3	5	11	-5	.	-22
COc1cccc(NC(=O)CSc2nc3ccsc3c(=O)n2-c2ccc(C(=O)O)cc2)c1	-7	9	-20	-5	-4	-3
CN(C)c1ccc(NC(=O)c2cccc(N3C(=O)CCC3=O)c2)cc1	-9	1	66*	20	4	-16
COc1ccccc1CNC(=O)c1ccc2c(=O)n3c(nc2c1)CCCCC3	-3	1	65*	-14	-12	0
O=C(N/C(=C\c1ccc(Br)cc1)C(=O)N1CCOCC1)c1ccccc1Cl	123	-9	19	0	-5	-16
O=C(OCCCOC(=O)c1ccc(Br)o1)c1ccc(Br)o1	305	34	.	-2	-4	.
C=C(c1ccccc1)c1ccccc1N	-8	0	.	-12	5	.
O=C(/C=C/c1ccccc1[N+](=O)[O-])N1CCN(c2ccccc2F)CC1	8	7	26	-17	5	26
CC1CCC(NC(=O)CN2C(=O)c3cccnc3Oc3ccc(Cl)cc32)CC1 (centres undefined)	-17	9	13	-16	-3	-8
COc1cccc(C(=O)OCC(=O)N2CCc3ccccc3C2)c1	17	-3	.	-4	-1	.
Cc1cc(-c2csc(N)n2)c(C)n1CCC(C)C	-5	3	102*	-10	-6	-10
Oc1ccccc1-c1cc(-c2ccccc2)n[nH]1	338*	-9	.	-13	-1	.
Cc1ccc(C(=O)NCC(=O)NCC(=O)OCc2ccc(F)cc2)cc1	-13	26	37	7	1	-9
c1ccc(C(c2ccccc2)c2noc(CN3CCC(c4ccncc4)CC3)n2)cc1	4	3	27	15	0	-5
Cc1ccc2cccc(OCC(=O)N3CC(C)CC(C)C3)c2n1 (centres undefined)	.	4	10	9	0	7
O=C1c2ccccc2C(=O)N1c1ccccc1	.	.	.	-14	.	.
SMILES	Mot1-301 SUMO	GASC-1 inh	PHOSPHO1 inh	PvdQ acylase	HDAC3 inhib	p-CIP stab down
O=C(NNC(=O)c1cc(Cl)ccc1[N+](=O)[O-])c1csc(N2CCOCC2)n1	31	-2	.	-11	5	.
CCOc1ccccc1NC(=O)NNC(=O)COc1cccc(C)c1C	-14	-7	48	6	5	10
COc1ccc(S(=O)(=O)N2CCN(c3ccccc3)CC2)cc1	18	32	60*	28	1	-24
Cn1c(=O)oc2cc(S(=O)(=O)N3CCN(Cc4ccc5c(c4)OCO5)CC3)ccc21	64	-7	72*	-3	2	-8
Cc1ccc(S(=O)(=O)N/N=C/c2cc(Br)ccc2O)cc1	35	4	6	6	-8	0
CN1CCN(C(=O)CCN2C(=O)/C(=C/c3ccc(F)cc3)SC2=S)CC1	-6	-31	40	-1	0	-7
COC(=O)c1ccc(CSc2nnc(NCc3ccccc3)s2)o1	10	-1	45	-13	7	-3
CC(C)OCCCn1c(=NC(=O)c2ccncc2)c(C#N)cc2c(=O)n3ccccc3nc21	-12	8	98*	-13	-420	-12
CCCCNC(=O)CC1N=C2c3ccccc3N=C(SCC(=O)Nc3ccc(OC)cc3)N2C1=O (centres undefined)	.	1	18	0	2	46*
Nc1nc(Nc2ccccc2)nc(NCc2ccco2)c1[N+](=O)[O-]	9	4	-2	3	13	2
O=C(CNC(=O)c1ccco1)NNC(=O)c1n[nH]c(=O)c2ccccc12	14	-7	.	-9	-13	.
CCOC(=O)C1(CCOc2ccccc2)CCN(Cc2ccc3nonc3c2)CC1	7	3	68*	-7	2	-9
Cc1ccc(NN2C(=O)C=C(c3ccccc3)C2=O)cc1	.	-14	61*	.	.	-8
COc1ccccc1NC(=O)COc1ccc(Br)cc1CNCCCN1CCOCC1	155	13	70*	-8	-1	-1
c1coc(-c2nn3c(-c4ccco4)nnc3s2)c1	-4	-24	84*	-1	4	0
CCOc1cccc2sc(NN)nc12	.	.	61*	-10	.	-1
Cc1onc(-c2ccccc2)c1C(=O)N/N=C/c1cccc(O)c1	-21	1	-4	20	-4	-16
CC1CN(Cc2cc(=O)n3ccsc3n2)CC(C)O1 (centres undefined)	278*	56	45	2	?	-5
Cc1ccc2c(c1C)NC(C(=O)O)C1CC=CC21 (centres undefined)	361	-19	62*	2	?	-8
COc1ccc(C(=S)NC2CCCCC2)cc1	27	-13	88*	13	1	6
COC(=O)Cc1ccc(NC(=S)N2CCN(c3cc(Cl)ccc3C)CC2)cc1	291	-4	27	-2	-1	-16
